The list is not random: actives were taken first. Their share in the collection is about 3.5%.
FBW7 activator: human FBW7 E3 ligase activation, primary screen | Q969H0 | AlphaScreen FBW7–phospho-cyclin E peptide binding, activator screen | 0.13% of 650,000 active | normalized activity (activation), % at 26.1 µM; in the data active = normalized activity above about 1.9%;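 also: purified mutant Fbw7 with reduced substrate affinity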
TEAD-YAP block: TEAD-YAP interaction inhibition; HEK-TIYL cells, TEAD-Gal4/YAP UAS-luciferase luminescence; inhibition, % at 9.12 µM; 1.4% of 640,000 active; in the data active = inhibition above about 32%
MITF inh: blocks human microphthalmia-associated transcription factor; O75030; AlphaScreen MITF homodimerization, bead proximity signal; inhibition, % at 2.6 µM; 0.91% of 650,000 active; AID 1259374; in the data active = inhibition above about 50%
GPR151 activ: activators of human GPR151; Q8TDV0; PathHunter beta-arrestin GPR151 cells, luminescence; activation, % at 11.2 µM; 1% of 650,000 active; AID 1508602; in the data active = activation above about 4.9%
Target sequence (Q8TDV0 whole entry, looked up): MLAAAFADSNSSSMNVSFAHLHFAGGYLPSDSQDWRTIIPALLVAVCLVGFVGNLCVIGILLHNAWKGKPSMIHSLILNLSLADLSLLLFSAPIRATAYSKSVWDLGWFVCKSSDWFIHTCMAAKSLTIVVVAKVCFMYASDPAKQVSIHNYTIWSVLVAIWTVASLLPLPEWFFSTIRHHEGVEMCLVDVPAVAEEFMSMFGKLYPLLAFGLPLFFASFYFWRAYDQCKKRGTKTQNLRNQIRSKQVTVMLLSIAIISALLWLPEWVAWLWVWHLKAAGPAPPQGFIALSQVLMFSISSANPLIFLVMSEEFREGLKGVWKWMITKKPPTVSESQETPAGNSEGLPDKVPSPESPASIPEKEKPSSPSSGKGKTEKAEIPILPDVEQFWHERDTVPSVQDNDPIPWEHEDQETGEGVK
Of the large screens only hits and unclear results are named; the others gave an inactive call.

O=C(Nc1nc(-c2ccccc2)cs1)c1cc([N+](=O)[O-])ccc1Br	none
Brc1ccc(Nc2nc(-c3ccccn3)cs2)cc1	none
COC(=O)C1=CN(Cc2ccc(OC)c(OC)c2)C=C(C(=O)OC)C1c1ccc(F)cc1	none
COc1ccc(C(=O)COC(=O)C(NC(=O)c2ccc(Cl)cc2)C(C)C)cc1 (centres undefined)	none
COc1cccc(/C=N\NC(=O)c2c(C)nc3cc(C)ccn23)c1O	TEAD-YAP block 78
CC(=O)NCCC(=O)Nc1ccc2c(c1)-c1ccccc1C2	none
O=C(O)C1CSC(c2ccncc2)N1 (centres undefined)	none
O=C(CSc1cccc2cccnc12)N/N=C/c1c(O)ccc2ccccc12	TEAD-YAP block 34
CC(C)c1ccc(NC(=O)CSc2nc3[nH]ncc3c(=O)n2-c2ccc(Cl)cc2)cc1	none
COc1ccc(Cl)cc1NC(=O)Cn1nnc(C(=O)NCc2cccs2)c1N	TEAD-YAP block 45
COc1cccc(C(NC(=O)c2ccccc2)c2ccc3cccnc3c2O)c1 (centres undefined)	none
COCCn1c(=NC(=O)CN2C(=O)CCC2=O)sc2cc(C)ccc21	none
Oc1ccc(CCNc2nc(Nc3cnccn3)nc3c2ncn3C2CCCCC2)cc1	TEAD-YAP block 40.1
C=CCn1c(-c2ccc(C)cc2)csc1=Nc1ccc(NC(C)=O)cc1	TEAD-YAP block 49.5
Cc1ccc(Cl)cc1NC(=O)C12CCC(C)(C(=O)C1)C2(C)C (centres undefined)	none
COc1ccc(C(=O)Nc2noc3ccccc23)cc1	TEAD-YAP block 86
CCc1ccc(S(=O)(=O)N(C(C)=O)c2ccc3oc(C)c(C(=O)OC)c3c2)cc1	TEAD-YAP block 48.8
CCN1C(=O)/C(=C\c2cc(C)n(-c3ccc(F)cc3)c2C)C(C(=O)OC)=C1C	none
Nc1ccc(-c2nc3cc(N)ccc3o2)cc1	TEAD-YAP block 49
CC(=O)Nc1nc(-c2nc3ccccc3s2)cs1	TEAD-YAP block 38
CCOc1cc(/C=N\NC(=O)OC)c(Br)c(Br)c1O	none
CN(C)c1ccc(/C=C(\NC(=O)c2ccccc2F)C(=O)Nc2ccc(F)c(Cl)c2)cc1	MITF inh 61
CCN1/C(=C/C(=C(C#N)C#N)C(F)(F)F)C=Cc2ccccc21	none
Cc1cccc(NC(=S)NC(=O)c2cccc(Br)c2)n1	none
O=C(O)CCC/C=C\C[C@@H]1CO[C@H](C(F)(F)F)O[C@@H]1c1ccccc1O	FBW7 activator 2.2 (no result: TEAD-YAP block)
O=C(c1cc2ccccc2o1)c1cnc2ccccn12	TEAD-YAP block 40
CCOc1ccc(C2=NC(c3cccc(F)c3)NC(c3cccc(OCC)c3O)C2)cc1 (centres undefined)	none
COc1cccc(C(=O)N2c3ccccc3C(N(C(=O)CN3C(=O)c4ccccc4C3=O)c3ccccc3)CC2C)c1 (centres undefined)	none
Cc1cc(C=C2C(=O)N(C)C(=O)N(C)C2=O)c(C)n1-c1ccc(Cl)c(C(=O)O)c1	none
CCN(c1cccc(C)c1)S(=O)(=O)c1ccc2[nH]cc(C(=O)N(CCc3ccccc3)Cc3ccccc3)c(=O)c2c1	none
CN(C)c1ccc(C(=O)c2ccc(N(C)C)c3ccccc23)cc1	TEAD-YAP block 50
Cc1cc(NC(=O)c2ccccc2)n(-c2nc3ccccc3[nH]2)n1	none
O=C(Nc1ccc2nc3n(c(=O)c2c1)CCCCC3)c1ccc(Cl)c([N+](=O)[O-])c1	none
CCCS(=O)(=O)N1CCN(Cc2cccc(F)c2)CC1	none
CN(C)CCCN(C(=O)c1ccc(Br)s1)c1nc2c(F)cc(F)cc2s1	FBW7 activator 3.2
COC(=O)c1ccccc1NC(=O)CCOc1ccc(OC)cc1	TEAD-YAP block 33
CCN(CC)Cc1cc(Cl)c2cccnc2c1O	TEAD-YAP block 74, MITF inh 55
COc1ccc(CC(=O)NCc2ccc(Cl)cc2)cc1	TEAD-YAP block 40
CO/N=C/c1ccc(OC)c(Oc2nc(OC)cc(OC)n2)c1	TEAD-YAP block 33
CC1=CC2=NC(=O)/C(=C\c3cc(C)n(-c4cccc(Cl)c4)c3C)C(=N)N2O1	none
CCc1ccc(-n2c(C)cc(/C=C3/C(=N)N4C=CSC4=NC3=O)c2C)cc1	none
CCOc1ccccc1C(=O)Nc1ccsc1C(=O)OC	TEAD-YAP block 55
O=C(c1cc(COc2cccc3cnccc23)on1)N1CCCC(CCCO)C1 (centres undefined)	TEAD-YAP block 65
COc1cc(OCc2cccc(C(=O)O)c2)ccc1C=C1C(=O)NC(=S)NC1=O	TEAD-YAP block 85.5
CC1=CC(C)(C)N2C(=O)C(=O)c3cc(OS(=O)(=O)c4ccc(C)cc4)cc1c32	none
Cc1cc(N)n(-c2ccccc2C(F)(F)F)n1	none
Nc1ccc2oc(-c3ccc(O)c(Br)c3)nc2c1	TEAD-YAP block 59
O=c1c(CN2CCN(c3ccccn3)CC2)cc2cccc3c2n1CCC3	none
Cc1ccc2c(c1C)NC(C(=O)O)C1CC=CC21 (centres undefined)	MITF inh 64.5

Screening results deposited in PubChem by The Scripps Research Institute Molecular Screening Center.
